The values that follow come from PMC10812921, “Transcriptional Coactivator BOB1 (OBF1, OCA-B) Modulates the Specificity of DNA Recognition by the POU-Domain Factors OCT1 and OCT2 in a Monomeric Configuration”.

Experiment [1] deals with POU1 (OCT1 POU domain) (human, UniProt P14859 260-458). Kind of experiment: EMSA-SELEX-seq; no BOB1; 20 mM Tris-HCl pH 7.6, 140 mM NaCl, 10% glycerol, 0.5 mM EDTA, 0.05% Triton X-100, 0.1 mg/mL BSA, 0.1 mg/mL poly(dI-dC), 5 mM DTT, room temperature, 20 min; high values mean tight binding. To be noted: protein: recombinant; dsDNA, one strand shown. In a few lines:
(§1)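 Binding preference is reported as the percentage of sequenced 8-mers that match a motif pattern. Tagged POU-domain proteins were made in E. coli BL21, purified under denaturing conditions and renatured. A 30 ng portion was combined with 300 ng of a PCR-amplified double-stranded random 35-nt library, with or without 28 ng coactivator protein, in 20 μL Tris–HCl pH 7.6 binding buffer for 20 min at RT. Complex bands were excised from native 6% PAGE, eluted and PCR-amplified over four rounds before Illumina sequencing.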
(Mobility shift assays separate free from complexed probe on a gel.)

In experiment [2] the target is T1, POU2 (OCT2 POU domain) (human, UniProt P09086 175-386).
T1 sequence: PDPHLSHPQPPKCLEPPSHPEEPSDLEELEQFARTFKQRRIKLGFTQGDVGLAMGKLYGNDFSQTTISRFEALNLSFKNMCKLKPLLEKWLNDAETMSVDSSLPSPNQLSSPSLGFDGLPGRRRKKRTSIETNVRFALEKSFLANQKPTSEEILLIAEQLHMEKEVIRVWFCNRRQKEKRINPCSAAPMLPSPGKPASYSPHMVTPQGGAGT
The description is as above. To be noted: protein: recombinant; dsDNA, one strand shown. In a few lines: as §1

The target of experiment [3] is POU1 (OCT1 POU domain);BOB1 (OBF1, OCA-B) (human;human, UniProt P14859;Q16633 260-458;1-256, |). Kind of experiment: EMSA-SELEX-seq; with BOB1 (ternary complex band); 20 mM Tris-HCl pH 7.6, 140 mM NaCl, 10% glycerol, 0.5 mM EDTA, 0.05% Triton X-100, 0.1 mg/mL BSA, 0.1 mg/mL poly(dI-dC), 5 mM DTT, room temperature, 20 min; high values mean tight binding. The following applies: protein: recombinant;recombinant; copies: 1;1; dsDNA, one strand shown. In a few lines:
as §1

For experiment [4], the target named is T2, POU2 (OCT2 POU domain);BOB1 (OBF1, OCA-B) (human;human, UniProt P09086;Q16633 175-386;1-256, |).
T2 sequence 1: T1 sequence
T2 sequence 2: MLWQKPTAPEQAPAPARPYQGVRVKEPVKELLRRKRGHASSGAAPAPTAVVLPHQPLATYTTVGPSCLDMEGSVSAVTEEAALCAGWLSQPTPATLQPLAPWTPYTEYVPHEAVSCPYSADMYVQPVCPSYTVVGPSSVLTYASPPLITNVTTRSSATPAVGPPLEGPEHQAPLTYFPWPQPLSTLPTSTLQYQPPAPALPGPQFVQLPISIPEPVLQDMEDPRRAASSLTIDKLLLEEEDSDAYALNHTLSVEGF
The description is as above. The following applies: protein: recombinant;recombinant; copies: 1;1; dsDNA, one strand shown. In a few lines:
as §1

Chain of POU1 (OCT1 POU domain) (P14859 260-458): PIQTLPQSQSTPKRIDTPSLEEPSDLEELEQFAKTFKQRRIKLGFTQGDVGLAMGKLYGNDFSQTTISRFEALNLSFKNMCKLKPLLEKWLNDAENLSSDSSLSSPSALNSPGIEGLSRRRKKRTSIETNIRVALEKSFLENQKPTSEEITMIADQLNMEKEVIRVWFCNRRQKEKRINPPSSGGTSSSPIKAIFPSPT

AATCTAAC: the binding signal is 0.0328 % of ANNNNAAN 8-mers in experiment [1], 0.0339 % of ANNNNAAN 8-mers in experiment [2], 0.0316 % of ANNNNAAN 8-mers in experiment [3] and 0.0272 % of ANNNNAAN 8-mers in experiment [4].

Regarding AGAATAAA, the binding signal in experiment [1] is 0.161 % of ANNNNAAN 8-mers; in experiment [2] it was 0.182 % of ANNNNAAN 8-mers; in experiment [3], 0.0757 % of ANNNNAAN 8-mers; in experiment [4], 0.0892 % of ANNNNAAN 8-mers.

As to ATCGGAAT, the binding signal was 0.0717 % of ANNNNAAN 8-mers in experiment [1], 0.0869 % of ANNNNAAN 8-mers in experiment [2], 0.0581 % of ANNNNAAN 8-mers in experiment [3] and 0.0768 % of ANNNNAAN 8-mers in experiment [4].

Regarding AATTCAAC, the binding signal in experiment [1] is 0.069 % of ANNNNAAN 8-mers; in experiment [2], 0.0708 % of ANNNNAAN 8-mers; in experiment [3], 0.0589 % of ANNNNAAN 8-mers; in experiment [4], 0.0512 % of ANNNNAAN 8-mers.

Turning to ACGTGAAT, the binding signal in experiment [1] is 0.0732 % of ANNNNAAN 8-mers; in experiment [2], 0.107 % of ANNNNAAN 8-mers; in experiment [3], 0.0558 % of ANNNNAAN 8-mers; in experiment [4], 0.0784 % of ANNNNAAN 8-mers.

As to ACTTGAAA, the binding signal in experiment [1] is 0.0317 % of ANNNNAAN 8-mers; in experiment [2] it was 0.042 % of ANNNNAAN 8-mers; in experiment [3] it was 0.0433 % of ANNNNAAN 8-mers; in experiment [4], 0.0371 % of ANNNNAAN 8-mers.

On to ACGTAAAC, for which the binding signal in experiment [1] was 0.0358 % of ANNNNAAN 8-mers; in experiment [2] it was 0.0299 % of ANNNNAAN 8-mers; in experiment [3], 0.0433 % of ANNNNAAN 8-mers; in experiment [4], 0.0405 % of ANNNNAAN 8-mers.

AAGGGAAA: the binding signal was 0.196 % of ANNNNAAN 8-mers in experiment [1], 0.146 % of ANNNNAAN 8-mers in experiment [2], 0.255 % of ANNNNAAN 8-mers in experiment [3] and 0.136 % of ANNNNAAN 8-mers in experiment [4].

As for ATCAAAAC, the binding signal in experiment [1] was 0.0465 % of ANNNNAAN 8-mers; in experiment [2], 0.0443 % of ANNNNAAN 8-mers; in experiment [3] it was 0.0539 % of ANNNNAAN 8-mers; in experiment [4], 0.0347 % of ANNNNAAN 8-mers.

As to AAACGAAT, the binding signal in experiment [1] is 0.0767 % of ANNNNAAN 8-mers; in experiment [2], 0.0783 % of ANNNNAAN 8-mers; in experiment [3] it was 0.0675 % of ANNNNAAN 8-mers; in experiment [4], 0.0792 % of ANNNNAAN 8-mers.

With ATGCAAAC, the binding signal in experiment [1] was 0.543 % of ANNNNAAN 8-mers; in experiment [2] it was 0.445 % of ANNNNAAN 8-mers; in experiment [3], 1.35 % of ANNNNAAN 8-mers; in experiment [4], 1.27 % of ANNNNAAN 8-mers.

As to ACAAGAAG, the binding signal in experiment [1] is 0.0347 % of ANNNNAAN 8-mers; in experiment [2], 0.0316 % of ANNNNAAN 8-mers; in experiment [3], 0.0273 % of ANNNNAAN 8-mers; in experiment [4] it was 0.0322 % of ANNNNAAN 8-mers.

For the sequence ACATGAAA, the binding signal in experiment [1] was 0.0671 % of ANNNNAAN 8-mers; in experiment [2], 0.0708 % of ANNNNAAN 8-mers; in experiment [3], 0.0823 % of ANNNNAAN 8-mers; in experiment [4] it was 0.0619 % of ANNNNAAN 8-mers.

As for AGTTCAAT, the binding signal in experiment [1] was 0.0446 % of ANNNNAAN 8-mers; in experiment [2] it was 0.0432 % of ANNNNAAN 8-mers; in experiment [3], 0.046 % of ANNNNAAN 8-mers; in experiment [4] it was 0.0421 % of ANNNNAAN 8-mers.

As to ATTCAAAA, the binding signal is 0.365 % of ANNNNAAN 8-mers in experiment [1], 0.277 % of ANNNNAAN 8-mers in experiment [2], 0.427 % of ANNNNAAN 8-mers in experiment [3] and 0.278 % of ANNNNAAN 8-mers in experiment [4].

For the sequence AATCCAAA, the binding signal is 0.0507 % of ANNNNAAN 8-mers in experiment [1], 0.0386 % of ANNNNAAN 8-mers in experiment [2], 0.0726 % of ANNNNAAN 8-mers in experiment [3] and 0.0371 % of ANNNNAAN 8-mers in experiment [4].

As to ACTTTAAG, the binding signal was 0.0336 % of ANNNNAAN 8-mers in experiment [1], 0.0299 % of ANNNNAAN 8-mers in experiment [2], 0.0332 % of ANNNNAAN 8-mers in experiment [3] and 0.0322 % of ANNNNAAN 8-mers in experiment [4].

As for ACAATAAC, the binding signal in experiment [1] was 0.0248 % of ANNNNAAN 8-mers; in experiment [2], 0.0259 % of ANNNNAAN 8-mers; in experiment [3] it was 0.0211 % of ANNNNAAN 8-mers; in experiment [4] it was 0.0248 % of ANNNNAAN 8-mers.

On to AGTTGAAA, for which the binding signal in experiment [1] was 0.0477 % of ANNNNAAN 8-mers; in experiment [2], 0.0489 % of ANNNNAAN 8-mers; in experiment [3], 0.0531 % of ANNNNAAN 8-mers; in experiment [4], 0.0512 % of ANNNNAAN 8-mers.

As to ATGTTAAG, the binding signal was 0.128 % of ANNNNAAN 8-mers in experiment [1], 0.146 % of ANNNNAAN 8-mers in experiment [2], 0.0835 % of ANNNNAAN 8-mers in experiment [3] and 0.0966 % of ANNNNAAN 8-mers in experiment [4].

Turning to AGTACAAA, the binding signal in experiment [1] was 0.0336 % of ANNNNAAN 8-mers; in experiment [2], 0.0328 % of ANNNNAAN 8-mers; in experiment [3], 0.0375 % of ANNNNAAN 8-mers; in experiment [4], 0.0446 % of ANNNNAAN 8-mers.

Take ATGAAAAA: the binding signal in experiment [1] was 0.149 % of ANNNNAAN 8-mers; in experiment [2], 0.123 % of ANNNNAAN 8-mers; in experiment [3] it was 0.204 % of ANNNNAAN 8-mers; in experiment [4], 0.121 % of ANNNNAAN 8-mers.

Consider ATGAAAAC, for which the binding signal is 0.0717 % of ANNNNAAN 8-mers in experiment [1], 0.0604 % of ANNNNAAN 8-mers in experiment [2], 0.0956 % of ANNNNAAN 8-mers in experiment [3] and 0.0586 % of ANNNNAAN 8-mers in experiment [4].
